# Data published in PubChem BioAssay AID624417 (National Center for Advancing Translational Sciences (NCATS), 2012).
# The whole screen tested about 410,000 compounds, of which about 6,400 (1.6%) were called active. Not shown: some 20% with an inconclusive outcome. The full list was thinned out, with actives kept by preference. Unmarked numbers belong to inactive results. Calls come from the whole dose curve; as a rule, active = well fitted inhibition curve with a large enough effect; inconclusive = small, poorly fitted or top-dose-only effect; inactive = no such curve, though single readings can be large or run the other way.
# Target: Glucagon-like peptide 1 receptor (Homo sapiens) (UniProt P43220)
# Assay: qHTS of GLP-1 Receptor Inverse Agonists (Inhibition Mode); note: nearly all actives have a fitted effect of over 55% in size
# Conditions: HEK293 GLP-1R CRE-luciferase, luminescence, 24 h, GLP-1R form is constitutively active; series mostly up to 38.3 µM; activity change, negative = inhibition: at the top concentration
# Excerpt: The overall goal of this project was to develop a novel assay for discovering small molecule ligands for class B1 G protein-coupled receptors (GPCRs). Very few agonists (or inverse agonists in inhibition mode) with generally weak activity for this entire group of physiologically important receptors are known to date. To establish proof-of-principle that this critical bottleneck can be overcome with a suitable screening approach, our studies focused on the class B1 receptor for glucagon-like peptide-1 (GLP-1R), a potential therapeutic target for diabetes and neurodegenerative disease. The assay was developed using a cell-based functional readout. Toward this goal, stably transfected HEK293 cell clones were established that co-express (i) a cAMP-responsive luciferase reporter gene, and (ii) constitutively active GLP-1R that upon ligand interaction inhibit (inverse agonists) the luciferase activity. In addition, two control cell lines were developed: (i) one that express only the cAMP-responsive reporter gene to enable initial exclusion of GLP-1R independent effects of candidate probes; and (ii) one with the reported gene cloned with another constitutively active orphan receptor GPR119 to enable exclusion of GLP-1R independent inhibitor effects of candidate inverse agonists. To that end, this assay was optimized for 1536-well format and screened against the MLSMR. […] NIH Molecular Libraries Probe Production Network [MLPCN] NIH Chemical Genomics Center [NCGC] Grant: NS064851 PI Name: Martin Beinborn, Tufts Medical Center
# Six ul of cell suspension (200 cells/uL in DMEM + 10% Nu serum + 1% pen-strep) is dispensed in a white solid 1536-well plate. The plates are incubated for 12 hours at 37 deg C at 5% CO2 followed by addition of 23 nL compounds. After 24 hr incubation at 37 deg C and 5% CO2, 3 uL of luciferase assay detection reagent is added. A luminescence read is obtained on the PerkinElmer Viewlux after 12 min incubation at room temperature.
# % is set by controls: 0 for no effect and ±100 for the full control effect; potency is the fitted concentration of half-maximal effect.
# Sequence of Glucagon-like peptide 1 receptor (Homo sapiens) (P43220 whole entry, looked up): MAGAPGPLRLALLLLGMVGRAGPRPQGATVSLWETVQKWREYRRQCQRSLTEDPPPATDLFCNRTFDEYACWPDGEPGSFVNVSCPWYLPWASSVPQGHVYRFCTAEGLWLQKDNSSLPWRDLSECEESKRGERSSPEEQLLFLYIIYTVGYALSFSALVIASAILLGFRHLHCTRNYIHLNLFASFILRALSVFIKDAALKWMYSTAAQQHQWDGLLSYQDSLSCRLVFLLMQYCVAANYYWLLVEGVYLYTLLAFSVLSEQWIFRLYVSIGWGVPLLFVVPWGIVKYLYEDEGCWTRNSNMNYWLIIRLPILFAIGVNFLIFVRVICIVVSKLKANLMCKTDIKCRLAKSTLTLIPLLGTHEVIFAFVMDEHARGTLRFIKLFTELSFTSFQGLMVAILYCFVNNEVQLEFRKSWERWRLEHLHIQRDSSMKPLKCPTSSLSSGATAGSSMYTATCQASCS
Compound,"activity change, negative = inhibition [%]",Potency
O=C(O)c1cccc(NC(=S)N/N=C/c2c[nH]c3ccccc23)c1,-14.5,
CCN(CC)S(=O)(=O)c1ccc(Cl)c(C(=O)NC(C)C(c2cccs2)N2CCCC2)c1 (stereo not given),,5.62 µM (active)
NC(=O)CSc1nnc(-c2cccc(S(=O)(=O)N3CCOCC3)c2)o1,-1.36,
CCC1(CC)Cc2ccccc2-c2nc3ccccc3c(=O)n21,,8.91 µM (active)
COc1ccc(CN2C(=O)C(CC(=O)NCCN3CCOCC3)CC(C(=O)N(C(C)C)C(C)C)=C2C)cc1 (stereo not given),14.3,
COc1cccc(CNc2nc(C(F)(F)F)nc3ccccc23)c1,,10 µM (active)
CC(C)OC(=O)CC(=O)CC(O)c1cccc([N+](=O)[O-])c1 (stereo not given),1.7,
COc1ccccc1NC(=O)[C@H](COCc1ccccc1)NC(=O)OC(C)(C)C,,10 µM (active)
COc1ccc(N2c3ccccc3CN(Cc3ccccc3)[C@@H](C)[C@H]2Cc2ccc(-c3ccccc3)cc2)cc1,8.83,
CC1(C)CN(Cc2cccnc2)C(=O)[C@H]1CC(=O)Nc1ccc(Br)cc1,12.3,
CCN(CCN(C)C)C(=O)c1ccc2nc(C)c(N(C)C(=O)CCc3ccccc3)n2c1,12.2,
N#CCSc1ccccc1NC(=O)CN1C(=O)NC(CCc2ccccc2)C1=O (stereo not given),4.84,
Cc1ccc(C(=O)Nc2c(-c3ccccc3)[nH][nH]c2=O)cc1,8.15,
Cc1cc(Br)cn2c(Cc3ccccc3C(F)(F)F)c(-c3ccc(Cl)cc3)nc12,-21.1,
O=C(CNC(=O)N1CC(=O)Nc2ccccc21)Nc1ccc(Br)cc1F,-10.9,
O=C(OCCOc1ccccc1Cl)c1cc(S(=O)(=O)N2CCCCC2)ccc1N1CCOCC1,,4.47 µM (active)
CCCCn1nnnc1C1(C)CCC(=O)N1Cc1ccc(OC)c(OC)c1 (stereo not given),11.4,
O=C(C1CCN(S(=O)(=O)c2cccs2)CC1)N1CCCCCC1,0,
CCn1c(SCC(=O)NC2CCCC2)nnc1-c1ccoc1C,-16.5,
CCCn1c(=N)c(C(=O)NCc2ccccc2)cc2c(=O)n3cccc(C)c3nc21,2.15,
Fc1cccc(Cc2noc(CN3CCN(c4cnccn4)CC3)n2)c1,-5.63,
CCCN(CC(=O)Nc1ccccc1C)C(=O)c1ccc(OCC(=O)N2CCOCC2)c(OCC)c1,7.89,

Compound,"activity change, negative = inhibition [%]",Potency
CC(=O)N1CCN(Cc2cc(=O)oc3cc(C)ccc23)CC1,8.45,
CCOn1c(SC(C)C)nc2ccccc2c1=O,-1.53,
Cc1ccc(-c2noc(CCC(=O)Nc3ccccc3N3CCN(C)CC3)n2)cc1,,11.2 µM (active)
COCCCN1C(=O)C(CC(=O)NCc2cccs2)CC(C(=O)N2CCOCC2)=C1C (stereo not given),5,
CCCS(=O)(=O)NC(=O)C1(C)CCCN(C(=O)c2cc(C)on2)C1 (stereo not given),8.84,
Cc1ccccc1N1CCN(S(=O)(=O)c2ccc3ccccc3c2)CC1,,10 µM (active)
Cc1ccc2nc(CNC(=O)c3ccccc3)[nH]c2c1,-8.76,
CN(C)CCNC(=O)/C(=C/c1cccc([N+](=O)[O-])c1)NC(=O)c1ccccc1,4.47,
CCOC(=O)N1CCN(Cc2nc(Cc3cccc(C(F)(F)F)c3)no2)CC1,-5.14,
O=C(CCN1CCCCC1)Nc1ccc(F)c(F)c1,0.244,
CCCCCCCC(=O)NC(Nc1ccccc1OC)C(Cl)(Cl)Cl (stereo not given),,6.31 µM (active)
CCCCN(C=O)c1c(CC)nc2c(OCc3ccccc3C(=O)OC)cccn12,-20.9,
O=C(Nc1ccc2c(c1)OCCO2)C1c2ccccc2OCC(=O)N1Cc1ccccn1 (stereo not given),21.4,
CCOc1ccccc1-c1cc(C(=O)N2CCOCC2)c2ccccc2n1,-1.25,
COc1ccccc1N1CCN(Cc2ccc(OC)c3ccccc23)CC1,0.582,
N#Cc1ccc(C(C(=O)NCc2ccccc2)n2c(=O)c(-c3ccco3)nc3ccccc32)cc1 (stereo not given),-11.9,
COc1cccc(N(CC(=O)N2CCc3ccccc3C2)S(C)(=O)=O)c1,0,
O=C(NC1(C(F)(F)F)NC(=O)N(C2CCCCC2)C1=O)c1ccco1 (stereo not given),-24.1,
CCCCn1nnnc1C(c1ccccc1)N1CCN(c2ccccc2OC)CC1 (stereo not given),-26.8,
Cc1cccc(C)c1NC(=O)COC(=O)c1c(C)nn(-c2ccccc2)c1C,-11,
CC(C)CCC(=O)Nc1cc(S(=O)(=O)N2CCOCC2)ccc1N1CCCC1,8.82,
CCCC/C=C/c1cccc2nncn12,5.17,

Compound,"activity change, negative = inhibition [%]",Potency
O=C(NC1CCCCC1)C1CCCN(S(=O)(=O)c2ccc(Br)s2)C1 (stereo not given),12.5,
O=C(Nc1cc(C(F)(F)F)ccc1Cl)c1nc2ccccc2nc1N1CCCCC1,0.167,
COc1ccc(C(C)C)cc1-c1ccc2nncn2c1,16.1,
O=C(NCc1ccccc1)C1c2ccccc2OCC(=O)N1C1CC1 (stereo not given),17.3,
COc1cc(OC)c(C(=O)OCC(=O)N2CC(=O)Nc3ccccc32)cc1OC,19.5,
Cc1ccc(-c2cn3cc([N+](=O)[O-])ccc3n2)cc1,,4.47 µM (active)
Oc1ccc2nc(Cc3ccccc3)[nH]c2c1,7.71,
CN(C)CCCN(C(=O)c1ccc(S(=O)(=O)N2CCCCCC2)cc1)c1nc2ccc(Br)cc2s1,,3.55 µM (active)
Cc1cccn2c(=O)c3cc(C(=O)NCCN4CCOCC4)c(=N)n(Cc4cccnc4)c3nc12,,3.98 µM (active)
COc1ccccc1-n1c(SCC(=O)Nc2ccc(Cl)cc2)nc(O)c(Cc2ccccc2)c1=O,-20.6,
Cc1nccn1-c1ccc(NC(=O)[C@H]2O[C@@H](n3ccc(=O)[nH]c3=O)[C@H](O)[C@@H]2O)cc1,8.26,
Cc1ccc(S(=O)(=O)N(CC(=O)N2CCc3ccccc3C2)c2cccc(Cl)c2)cc1,,8.91 µM (active)
Cc1ccccc1OS(=O)(=O)c1cccc([N+](=O)[O-])c1,-32.3,
CCCC(=O)N1CCC1(C)C(=O)NS(=O)(=O)c1ccc(Cl)cc1 (stereo not given),4.5,
CCOC(=O)C1(S(=O)(=O)c2ccc(Cl)cc2)CCN(Cc2ccccc2)CC1,-22.8,
Cn1nc(N)c2ncc(C(Cl)(Cl)Cl)nc21,26.9,
CCCCc1nc2ccc(F)cc2cc1C,29.3,
CSC(=S)N/N=C/c1c[nH]c2ccccc12,,3.16 µM (active)
O=c1[nH][nH]c2c1[C@H](c1ccc(Cl)cc1)O[C@H](CCc1ccccc1)C2,,10 µM (active)
O=C(CN1CCCCCC1)Nc1ccc(Br)cc1[N+](=O)[O-],-24.9,
O=C(COC(=O)c1cncc(Br)c1)Nc1ccc(S(=O)(=O)N2CCOCC2)cc1,-0.0324,
